Laboratory results as given in PubChem BioAssay (NCATS).
Results filed as inconclusive are left out. The source made the active and inactive calls. Calls come from the whole dose curve; as a rule, active = well fitted curve in the direction sought with a large enough effect; inconclusive = small, poorly fitted or top-dose-only effect, or another doubt; inactive = no such curve, though single readings can be large; an effect the other way counts as inactive or inconclusive.

What was measured:
[1] = HEK-293 Cancer Cell Toxicity qHTS against the NCATS CANVASS Library (AID 1347355); note: series mostly up to about 46 µM; nearly all actives have a fitted effect of over 65% in size
Method in brief: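 Cells at 1000/well were given compound 4 h after plating in an 11-point series. Viability was read by CellTiter-Glo luminescence after 72 h at 37 degrees C.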

[2] = HPAF-II 24hr Apoptosis Induction qHTS against the NCATS CANVASS Library (AID 1347356)
Method in brief: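 HPAF-II cells (500/well) exposed to compounds in 11-point series for 24 h at 37 degrees C; caspase-3/7 activity read by Caspase-Glo luminescence after 15 min at room temperature. Doxorubicin titration as control.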

[3] = HEK293 18hr Apoptosis Induction qHTS against the NCATS CANVASS Library (AID 1347357)
Method in brief: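 Natural products applied to HEK293 for 18 hr; Caspase-Glo 3/7 readout.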

[4] = HPAF-II 12hr Apoptosis Induction qHTS against the NCATS CANVASS Library (AID 1347358)
Method in brief: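 HPAF-II cells, 500/well in DMEM + 10% FBS, exposed 12 hours at 37 degrees C to compound (11-point). Caspase-Glo 3/7 added for 15 min at room temperature; luminescence reflects caspase-3/7 activity.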

[5] = HEK293 24hr Apoptosis Induction qHTS against the NCATS CANVASS Library (AID 1347359)
From the text: Natural products and their derivatives continue to be wellsprings of nascent therapeutic potential. However, many laboratories have limited resources for biological evaluation, leaving their previously isolated or synthesized compounds largely or completely untested. To address this issue, the Canvass library of natural products was assembled (https://tripod.nih.gov/canvass), in collaboration with academic and industry researchers, for quantitative high-throughput screening (qHTS) across a diverse set of cell-based and biochemical assays. The pure (>85% purity by liquid chromatography/mass spectrometry [LC/MS]) Canvass library of 346 natural products were submitted by 45 academic laboratories and companies around the world. […] The library was formatted into 1536-well plates and evaluated in 50 qHTS (in an 11-pnt concentration series) bioassays with broad scope of disease-relevant mechanisms. The resulting data set from 50 different assays was then systematically analyzed to identify overall trends and specific natural products with interesting biological activities. […] The luminescence is proportional to the amount of caspase activity in the assay reaction. […]
Cancer Cell Apoptosis Assay 1. […] Luminescence signal was acquired via the ViewLux plate reader (PerkinElmer) using a clear filter, 20 second exposure and 2x binning settings.

[6] = HPAF-II 18hr Apoptosis Induction qHTS against the NCATS CANVASS Library (AID 1347360)
Method in brief: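 Luminescent DEVD-substrate signal, proportional to caspase activity, is measured in HPAF-II cells after 18-hour treatment across a concentration series; doxorubicin serves as control.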

[7] = HEK293 12hr Apoptosis Induction qHTS against the NCATS CANVASS Library (AID 1347361)
Method in brief: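 Luminescent caspase-3/7 signal, proportional to enzyme activity, was recorded from HEK293 cultures in DMEM + 10% FBS treated for 12 hours with titrated natural products (11 points). Doxorubicin (0.1nM - 4uM) served as control.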

[8] = system: NAD(P)H diaphorase (Clostridium kluyveri); experiment: Diaphorse counterscreen qHTS: Assay Interference Panel against the NCATS CANVASS Library (AID 1347362)
Method in brief: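 Counterscreen for coupling-enzyme interference: resorufin fluorescence from resazurin/NADH turnover, read after 5 min at room temperature. Compounds were tested over an 11-point series after 15 min dark preincubation with diaphorase in PBS-Tween.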

[9] = target: Luciferin 4-monooxygenase (Photinus pyralis) (UniProt P08659); experiment: Firefly luciferase counterscreen qHTS: Assay Interference Panel against the NCATS CANVASS Library (AID 1347363); note: series mostly up to about 57 µM
Luciferin 4-monooxygenase (Photinus pyralis), sequence (P08659 whole entry, looked up): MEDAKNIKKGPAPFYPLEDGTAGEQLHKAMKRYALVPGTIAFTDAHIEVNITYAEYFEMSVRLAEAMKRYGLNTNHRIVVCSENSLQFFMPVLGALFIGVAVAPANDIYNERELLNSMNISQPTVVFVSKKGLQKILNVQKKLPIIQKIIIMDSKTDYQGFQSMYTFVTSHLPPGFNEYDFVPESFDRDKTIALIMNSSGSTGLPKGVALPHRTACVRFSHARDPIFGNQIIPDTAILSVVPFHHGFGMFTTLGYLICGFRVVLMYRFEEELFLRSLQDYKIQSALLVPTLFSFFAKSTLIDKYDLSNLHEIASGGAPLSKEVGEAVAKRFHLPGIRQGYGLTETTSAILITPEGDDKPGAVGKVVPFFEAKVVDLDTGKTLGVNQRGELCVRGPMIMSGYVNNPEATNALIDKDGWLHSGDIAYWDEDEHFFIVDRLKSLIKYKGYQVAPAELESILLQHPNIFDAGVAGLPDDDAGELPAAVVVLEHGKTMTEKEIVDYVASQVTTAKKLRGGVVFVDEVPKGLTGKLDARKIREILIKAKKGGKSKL
Method in brief: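 Luminescence inhibition readout: compounds (11-point qHTS) sat 15 min at room temperature with substrate mix (0.013 mM luciferin and ATP), then firefly luciferase was added and signal read 5 min later.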

[10] = KB-3-1 Cancer Cell Toxicity qHTS against the NCATS CANVASS Library (AID 1347366); note: series mostly up to about 46 µM; nearly all actives have a fitted effect of over 75% in size
Method in brief: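 Cytotoxicity toward KB-3-1 cells (500/well, DMEM + 10% FBS) was scored by CellTiter-Glo luminescence following 72 hr exposure at 37C, with bortezomib titrated as control.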

Measured: outcome

NCCc1ccc(O)cc1
inactive: [1] | [2] | [3] | [4] | [5] | [6] | [7] | [8] | [9] | [10]
